Results published in PubChem BioAssay (NCATS).
Values joined by “and” are separate entries in the source; they are usually repeats but may differ in a detail not shown here. Equal entries are not always repeated. Inconclusive results are not listed. Active and inactive are the calls of the source. Calls follow the shape of the dose curve; as a rule, active = well fitted curve in the direction sought with a large enough effect; inconclusive = small, poorly fitted or top-dose-only effect, or another doubt; inactive = no such curve, though single readings can be large; an effect the other way counts as inactive or inconclusive.

Key:
TAB165 = experiment: qHTS profiling for inhibitors of Plasmodium falciparum proliferation (AID 504749);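 also: 0% = DMSO vehicle and full inhibition = artemisinin control; nearly all actives have a fitted effect of over 60% in size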; details: P. falciparum in erythrocytes, SYBR Green DNA, 72 h; series mostly up to 28.7 µM
Method in brief: (§1)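 Infected RBCs, 0.3% parasitemia/2.5% Hct final; cpd 72 h, 37 C, 5% CO2; lysis buffer with saponin/triton/SYBR Green I, o/n RT dark; FI 485/535; norm. to artemisinin (0.29 uM) and DMSO.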

W2 = experiment: as above; details: P. falciparum in erythrocytes, SYBR Green DNA, 72 h; series mostly up to 28.7 µM
Method in brief: as §1

CRL-7250 = normal cell line; experiment: Cytotoxic Profiling of Annotated Libraries Using Quantitative High-Throughput Screening (AID 1296008); details: Five cell lines viability, CellTiter-Glo ATP luminescence, 48-72 h; max response: hits give low values; also: nearly all actives have a fitted effect of over 60% in size; also: potency is read from the fitted curve at half-maximal effect; as to max response: % is scaled to controls: 0 for no effect and ±100 for the full control effect
Method in brief: (§2)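 Cytotoxicity was measured as CellTiter-Glo ATP luminescence, read after 10 min at room temperature. Compound treatment of the cells lasted 48 or 72 hr at 37 degrees Celsius in a qHTS format.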

HEK293 = experiment: as above; details: Five cell lines viability, CellTiter-Glo ATP luminescence, 48-72 h; max response: hits give low values
Method in brief: as §2

HaCat [1] = experiment: as above; details: Five cell lines viability, CellTiter-Glo ATP luminescence, 48-72 h; max response: hits give low values
Method in brief: as §2

KB-3-1 = experiment: as above; details: Five cell lines viability, CellTiter-Glo ATP luminescence, 48-72 h; max response: hits give low values
Method in brief: as §2

NIH3T3 [2] = experiment: as above; details: Five cell lines viability, CellTiter-Glo ATP luminescence, 48-72 h; max response: hits give low values
Method in brief: as §2

HACAT [3] = experiment: qHTS assay to identify novel small-molecules to repurpose for Merkel cell carcinoma treatment (AID 1296009); details: MCC and control cell lines, CellTiter-Glo viability, 72 h; at 44.8 µM (top of the series) unless noted; also: nearly all actives have a fitted effect of over 60% in size
Method in brief: (§3)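 72 hr, 37 degree celsius; NPC 8-pt / MIPE 11-pt dose response; compound pinned in DMSO; CellTiter-Glo, 10 min RT, luminescence; normalized to no-cell and DMSO controls.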

HEK293T = experiment: as above; details: MCC and control cell lines, CellTiter-Glo viability, 72 h; at 44.8 µM (top of the series) unless noted
Method in brief: as §3

MCC-13 = experiment: as above; details: MCC and control cell lines, CellTiter-Glo viability, 72 h; series mostly up to 46 µM
Method in brief: as §3

MKL-1 = experiment: as above; details: MCC and control cell lines, CellTiter-Glo viability, 72 h; series mostly up to 46 µM
Method in brief: as §3

MKL-2 = experiment: as above; details: MCC and control cell lines, CellTiter-Glo viability, 72 h; series mostly up to 46 µM
Method in brief: as §3

UISO = experiment: as above; details: MCC and control cell lines, CellTiter-Glo viability, 72 h; series mostly up to 46 µM
Method in brief: as §3

WaGa = experiment: as above; details: MCC and control cell lines, CellTiter-Glo viability, 72 h; series mostly up to 46 µM
Method in brief: as §3

C33A = experiment: Primary qHTS to identify gynecologic anti-cancer compounds using libraries of approved drugs and bioactive compounds (AID 1345084); details: Gynecologic cancer cell panel viability, ATPlite luminescence, 48 h; series mostly up to 57.5 µM; also: % is scaled to controls: 0 for no effect and ±100 for the full control effect; nearly all actives have a fitted effect of over 55% in size
Method in brief: (§4)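 In this quantitative HTS, cell killing is estimated from loss of ATP-dependent luciferase light. Cells see five compound concentrations over a 48 h exposure.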

CAOV3 = experiment: as above; details: Gynecologic cancer cell panel viability, ATPlite luminescence, 48 h; series mostly up to 57.5 µM
Method in brief: as §4

CASKI = experiment: as above; details: Gynecologic cancer cell panel viability, ATPlite luminescence, 48 h; series mostly up to 57.5 µM
Method in brief: as §4

Es-2 = experiment: as above; details: Gynecologic cancer cell panel viability, ATPlite luminescence, 48 h; series mostly up to 57.5 µM
Method in brief: as §4

MCC-26 = experiment: qHTS assay to identify novel small-molecules to repurpose for Merkel cell carcinoma treatment (AID 1296009); details: MCC and control cell lines, CellTiter-Glo viability, 72 h; series mostly up to 46 µM; also: nearly all actives have a fitted effect of over 60% in size
Method in brief: as §3

NIH3T3 [4] = experiment: as above; details: MCC and control cell lines, CellTiter-Glo viability, 72 h; at 44.8 µM (top of the series) unless noted
Method in brief: as §3

CN(CCOc1ccc(CC2SC(=O)NC2=O)cc1)c1ccccn1 (stereo unspecified)
inactive: Potency (TAB165) | Potency (W2) | max response (CRL-7250) 0.739% | max response (HEK293) 2.68% | outcome (HEK293) | outcome (HaCat [1]) | max response (KB-3-1) -1.01% and -2.41% | max response (NIH3T3 [2]) 0.939% | outcome (HACAT [3]) | outcome (HEK293T) | Potency (MCC-13) | Potency (MKL-1) | Potency (MKL-2) | Potency (UISO) | Potency (WaGa) | Potency (C33A) | Potency (CAOV3) | Potency (CASKI) | Potency (Es-2)

Cc1cccc(N(C)C(=S)Oc2ccc3ccccc3c2)c1
inactive: Potency (TAB165) | Potency (W2) | max response (CRL-7250) -5.5% | outcome (CRL-7250) | max response (HaCat [1]) 0.266% and 1.06% | max response (KB-3-1) 1.04% | outcome (KB-3-1) | max response (NIH3T3 [2]) -1.35% and 4.99% | Potency (MCC-13) | Potency (MCC-26) | Potency (MKL-1) | Potency (MKL-2) | Potency (UISO) | Potency (WaGa) | Potency (C33A) | Potency (CAOV3) | Potency (CASKI) | Potency (Es-2)

CNNCc1ccc(C(=O)NC(C)C)cc1
inactive: Potency (TAB165) | outcome (CRL-7250) | max response (HEK293) 2.6% | outcome (HEK293) | max response (HaCat [1]) -9.48% | outcome (HaCat [1]) | max response (KB-3-1) -11.6% | outcome (KB-3-1) | max response (NIH3T3 [2]) -4.42% | outcome (NIH3T3 [2]) | outcome (HACAT [3]) | outcome (HEK293T) | Potency (MCC-13) | Potency (MCC-26) | Potency (MKL-1) | Potency (MKL-2) | outcome (NIH3T3 [4]) | Potency (UISO) | Potency (WaGa) | Potency (C33A) | Potency (CAOV3) | Potency (CASKI) | Potency (Es-2)

COc1ccc2c(c1)c(CC(=O)OCC(=O)O)c(C)n2C(=O)c1ccc(Cl)cc1
inactive: max response (CRL-7250) -1.43% and 4.64% | max response (HEK293) -16.6% | outcome (HEK293) | max response (HaCat [1]) -2.32% and -4.14% | max response (KB-3-1) -10.9% and 5.13% | max response (NIH3T3 [2]) -11.9% and 4.26% | outcome (HEK293T) | Potency (MCC-13) | Potency (MCC-26) | Potency (MKL-1) | Potency (MKL-2) | Potency (UISO) | Potency (WaGa) | Potency (C33A) | Potency (CAOV3) | Potency (CASKI) | Potency (Es-2)

CCN[C@H]1C[C@H](C)S(=O)(=O)c2sc(S(N)(=O)=O)cc21
inactive: max response (CRL-7250) -1.48% and 1.03% | max response (HEK293) -5.09% | outcome (HEK293) | max response (HaCat [1]) -6.44% | outcome (HaCat [1]) | max response (KB-3-1) 1.27% and -0.756% | max response (NIH3T3 [2]) 0.236% and 2.34% | outcome (HACAT [3]) | outcome (HEK293T) | Potency (MCC-13) | Potency (MCC-26) | Potency (MKL-1) | Potency (MKL-2) | Potency (UISO) | Potency (WaGa) | Potency (C33A) | Potency (CASKI) | Potency (Es-2)

Clc1ccccc1CN1CCc2sccc2C1
inactive: max response (CRL-7250) -20.6% | outcome (CRL-7250) | max response (HaCat [1]) -7.82% | max response (KB-3-1) 9.17% and -6.26% | max response (NIH3T3 [2]) 1.51% and 3.19% | Potency (MCC-13) | Potency (MCC-26) | Potency (MKL-1) | Potency (MKL-2) | Potency (UISO) | Potency (WaGa) | Potency (C33A) | Potency (CASKI) | Potency (Es-2)

S=P(N1CC1)(N1CC1)N1CC1
active: Potency (HEK293) 22.8 µM
inactive: Potency (TAB165) | Potency (W2) | max response (CRL-7250) -10.3% | outcome (CRL-7250) | outcome (HaCat [1]) | max response (KB-3-1) 19% and 33.9% and 9.73% | max response (NIH3T3 [2]) -7.91% | outcome (HACAT [3]) inactive [at 92 µM] | Potency (MCC-13) | Potency (MKL-1) | Potency (MKL-2) | Potency (UISO) | Potency (WaGa) | Potency (C33A) | Potency (CAOV3) | Potency (Es-2)

CCn1cc(C(=O)O)c(=O)c2cc(F)c(N3CCNCC3)nc21
inactive: max response (CRL-7250) -4.45% and -16.8% | max response (HEK293) -5.1% | outcome (HEK293) | max response (HaCat [1]) -2.73% | outcome (HaCat [1]) | max response (KB-3-1) -1.65% and 0.264% | outcome (NIH3T3 [2]) | outcome (HACAT [3]) | outcome (HEK293T) | Potency (MCC-13) | Potency (MCC-26) | Potency (MKL-1) | Potency (MKL-2) | outcome (NIH3T3 [4]) | Potency (UISO) | Potency (WaGa) | Potency (C33A) | Potency (CAOV3) | Potency (CASKI) | Potency (Es-2)

Cc1ccnc2c1NC(=O)c1cccnc1N2C1CC1
inactive: Potency (TAB165) | Potency (W2) | outcome (CRL-7250) | max response (HEK293) -12% and -5.59% | max response (HaCat [1]) -1.71% | outcome (HaCat [1]) | max response (KB-3-1) 17.8% | outcome (KB-3-1) | max response (NIH3T3 [2]) -5.8% and 2.37% | outcome (HACAT [3]) | Potency (MCC-13) | Potency (MCC-26) | Potency (MKL-1) | Potency (MKL-2) | Potency (UISO) | Potency (WaGa) | Potency (C33A) | Potency (CAOV3) | Potency (CASKI) | Potency (Es-2)
